Experimental data taken from the supplement of paper PMC12350171.
Counter-ions that a name gives are not always drawn.

These compounds were tested on P. vulgatus WT (assay: growth AUC normalised to DMSO control (median) (fraction of control); higher = less growth inhibition, active = hit call of the paper). Details: 20 µM;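 active = normalised median growth AUC below 0.1 of DMSO control; inactive = AUC 0.1 or higher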.
Outline: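 Each strain went through two overnight passages under anaerobic conditions before growth in mGAM in 96-well plates, starting at OD578 0.01, with each compound from the approved-drug library at 20 μM and 1% DMSO. Inside an anaerobic incubator, OD578 was recorded every hour for 24 h. Growth curves were cut off at entry into stationary phase, and the area under the curve was calculated by the trapezoidal rule and normalised to vehicle wells on the same plate. Reported values are medians of three biological replicates.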
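Note: active when median AUC fell below 0.1.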

Structure (SMILES)	growth AUC normalised to DMSO control
O=S(=O)(c1cccc2cnccc12)N1CCCNCC1 [Fasudil Hydrochloride]	1 (inactive)
CCCCCCNC(=O)n1cc(F)c(=O)[nH]c1=O [Carmofur]	0.0792 (active)
COc1cc(Nc2c(C#N)cnc3cc(OCCCN4CCN(C)CC4)c(OC)cc23)c(Cl)cc1Cl [Bosutinib]	0.947 (inactive)
C[C@@H]1C[C@H]2[C@@H]3C[C@H](F)C4=CC(=O)C=C[C@]4(C)[C@@]3(F)[C@@H](O)C[C@]2(C)[C@@]1(O)C(=O)COC(=O)C(C)(C)C [Flumethasone pivalate]	1 (inactive)
CC(C)[C@H](N)C(=O)OCC(CO)OCn1cnc2c(=O)nc(N)[nH]c21 (stereo partly specified) [Valganciclovir hydrochloride]	1.08 (inactive)
CC(=O)OC(C)OC(=O)C(C)c1ccc(-c2ccccc2)c(F)c1 (stereo unspecified) [Flurbiprofen axetil]	1.1 (inactive)
CO[C@@H]1[C@@H](OC(N)=O)[C@@H](O)[C@H](Oc2ccc3c(O)c(NC(=O)c4ccc(O)c(CC=C(C)C)c4)c(=O)oc3c2C)OC1(C)C [Novobiocin sodium salt]	0.021 (active)
CC1=C(C)C(=O)C(C(CCCCCC(=O)O)c2ccccc2)=C(C)C1=O (stereo unspecified) [Seratrodast]	0.967 (inactive)
Cc1ccc(O)c([C@H](CCN(C(C)C)C(C)C)c2ccccc2)c1 [Tolterodine tartrate]	1.01 (inactive)
CC1CC(OC(=O)C(O)c2ccccc2)CC(C)(C)C1 (stereo unspecified) [Cyclandelate]	0.975 (inactive)
CC(C)=CCOc1ccc(/C=C/C(=O)c2ccc(OCC=C(C)C)cc2OCC(=O)O)cc1 [Sofalcone]	0.993 (inactive)
C=CC[C@@H]1/C=C(\C)C[C@H](C)C[C@H](OC)[C@H]2O[C@@](O)(C(=O)C(=O)N3CCCC[C@H]3C(=O)O[C@H](/C(C)=C/[C@@H]3CC[C@@H](O)[C@H](OC)C3)[C@H](C)[C@@H](O)CC1=O)[C@H](C)C[C@@H]2OC [Tacrolimus Monohydrate]	1.03 (inactive)
CO[C@@]12[C@H](COC(N)=O)C3=C(C(=O)C(C)=C(N)C3=O)N1C[C@@H]1N[C@@H]12 [Mitomycin C]	0.013 (active)
C=C(NC(=O)C(=C)NC(=O)c1csc(C2=N[C@@H]3c4csc(n4)[C@H]4NC(=O)c5csc(n5)[C@H]([C@](C)(O)[C@@H](C)O)NC(=O)[C@H]5CSC(=N5)/C(=C/C)NC(=O)[C@H]([C@@H](C)O)NC(=O)c5csc(n5)[C@]3(CC2)NC(=O)[C@H](C)NC(=O)C(=C)NC(=O)[C@H](C)NC(=O)[C@H]([C@@H](C)CC)N[C@@H]2C=Cc3c([C@H](C)O)cc(nc3[C@H]2O)C(=O)O[C@@H]4C)n1)C(N)=O [Thiostrepton]	0.0162 (active)
CCN(CC)CCOCCOC(=O)C(CC)(CC)c1ccccc1 [Oxeladin citrate]	0.98 (inactive)
C=CCOc1ccc(CC(=O)O)cc1Cl [Alclofenac]	1.12 (inactive)

Structure (SMILES)	growth AUC normalised to DMSO control
O=C(O)c1ccccc1Nc1cc(Cl)ccc1C(=O)O [Lobenzarit disodium]	1.02 (inactive)
NS(=O)(=O)c1cc2c(cc1Cl)NC(Cc1ccccc1)NS2(=O)=O (stereo unspecified) [Benzylhydrochlorothiazide]	1.1 (inactive)
CC(C)(C)NC(=O)[C@@H]1CN(Cc2cccnc2)CCN1C[C@@H](O)C[C@@H](Cc1ccccc1)C(=O)N[C@H]1c2ccccc2C[C@H]1O [Indinavir sulfate]	0.984 (inactive)
CCCCOCCOCCOCc1cc2c(cc1CCC)OCO2 [Piperonyl butoxide]	1.05 (inactive)
CC(=O)Nc1c(I)c(NC(C)=O)c(I)c(C(=O)O)c1I [Diatrizoic acid dihydrate]	0.995 (inactive)
NC(=O)c1ncn([C@@H]2O[C@H](CO)[C@@H](O)[C@H]2O)c1O [Mizoribine]	1.01 (inactive)
CCN1CCN(Cc2ccc(Nc3ncc(F)c(-c4cc(F)c5nc(C)n(C(C)C)c5c4)n3)nc2)CC1 [Abemaciclib]	0.961 (inactive)
OC[C@H]1O[C@H](O[C@H]2O[C@H](CO)[C@@H](O)[C@H](O)[C@H]2O)[C@H](O)[C@@H](O)[C@@H]1O [Trehalose dihydrate]	1 (inactive)
O=C(O)CSCC(=O)NC1CCSC1=O (stereo unspecified) [Erdosteine]	1.04 (inactive)
Cc1nc(C)c(Cl)c(O)c1Cl [Clopidol]	0.991 (inactive)
CCOC(=O)[C@H](CCc1ccccc1)N[C@@H](C)C(=O)N(CC(=O)O)C1Cc2ccccc2C1 [Delapril Hydrochloride]	0.999 (inactive)
Cc1cc2nc3c(=O)[nH]c(=O)nc-3n(C[C@H](O)[C@H](O)[C@H](O)CO)c2cc1C [Riboflavine]	1.07 (inactive)
CCCCCNC(=N)N/N=C/c1c[nH]c2ccc(OC)cc12 [Tegaserod maleate]	0.991 (inactive)
COc1ccc(-c2ccc3cc(C(=O)O)ccc3c2)cc1C12CC3CC(CC(C3)C1)C2 [Adapalene]	1 (inactive)
CN1CC(O)c2cc(N=NC(N)=O)c(O)cc21 (stereo unspecified) [Carbazochrome]	1.01 (inactive)
